# ST2 IL33 inh: blocks human ST2 binding to IL-33; AlphaLISA ST2-Fc/biotin-IL-33 interaction, 1 h; inhibition, % for hits at 17 µM; 78,000 tested, 2.3% active; in the data active = inhibition above about 30%
# Target sequence (Q01638 whole entry, looked up): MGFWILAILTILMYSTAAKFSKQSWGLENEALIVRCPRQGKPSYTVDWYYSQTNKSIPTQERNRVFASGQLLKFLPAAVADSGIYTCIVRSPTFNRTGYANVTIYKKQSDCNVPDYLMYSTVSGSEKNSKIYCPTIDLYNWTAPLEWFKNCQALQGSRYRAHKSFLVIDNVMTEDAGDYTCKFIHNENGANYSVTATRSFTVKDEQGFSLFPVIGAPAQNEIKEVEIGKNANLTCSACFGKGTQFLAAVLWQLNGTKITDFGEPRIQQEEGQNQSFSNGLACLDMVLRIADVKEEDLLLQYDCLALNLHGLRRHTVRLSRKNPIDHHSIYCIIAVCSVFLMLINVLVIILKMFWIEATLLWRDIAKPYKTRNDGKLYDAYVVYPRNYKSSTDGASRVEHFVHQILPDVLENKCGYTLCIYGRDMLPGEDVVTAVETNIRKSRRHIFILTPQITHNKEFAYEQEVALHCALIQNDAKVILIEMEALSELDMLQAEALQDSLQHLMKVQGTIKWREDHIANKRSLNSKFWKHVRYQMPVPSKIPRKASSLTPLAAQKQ
# Starred values were filed as active, the others as inactive; i = inactive; ! = not confirmed by another sample. The full list was thinned out, with hits kept by preference.
SMILES,ST2 IL33 inh
CC(=O)N1c2ccccc2NC2=C(C(=O)CCC2)C1c1ccco1 (stereo not drawn),i
C[C@@H]1O[C@@H](O[C@@H]2[C@@H](O)[C@H](OCCc3ccc(O)c(O)c3)O[C@H](CO[C@@H]3OC[C@](O)(CO)[C@H]3O)[C@H]2OC(=O)/C=C/c2ccc(O)c(O)c2)[C@H](O)[C@H](O)[C@H]1O,i
Cc1cc(NC(c2cccc([N+](=O)[O-])c2)c2ccc3cccnc3c2O)no1 (stereo not drawn),33.0%*
COc1ccc(N(CN2C(=O)c3ccccc3C2=O)C(C)=O)cc1,i
COc1ccc(-c2cc(=O)c3cc(F)ccc3o2)cc1OC,i
COc1cc(OC)c(/C=C2/C(=O)Nc3ccccc32)c(OC)c1,i
Cc1cc(=O)c2cc(NC(=O)c3ccccc3)ccc2[nH]1,i
COc1ccccc1NCc1cccs1,32.0%*
Fc1ccccc1OCCn1c2ccccc2c2ccccc21,i
Cc1nc(-c2c(C)[nH]c3ccccc23)cs1,36.0%*
N=c1c2c(-c3ccccc3)c(-c3ccccc3)oc2ncn1CCCO,i
NS(=O)(=O)CCCC(=O)N1CCCC(CCc2c(F)cccc2F)C1 (stereo not drawn),i
OCc1cccc(-c2nc[nH]c2-c2ccccc2)c1,i
Cc1c(C(=O)N2CCOCC2)oc2ccc(S(=O)(=O)N3CC(C)CC(C)C3)cc12 (stereo not drawn),i
Cc1ccc2[nH]c3c(c2c1)CCCC3=O,i
CSCC[C@@H](C(=O)NC(C)c1cccs1)N1Cc2ccccc2C1=O (stereo partly drawn),i
Cc1ccc2c(c1)c1c(n2C)C(C(N)=O)CCC1 (stereo not drawn),32.0%*
Cc1ccc(-c2nc3sccn3c2Nc2ccccc2C)cc1,i
N#Cc1c(-n2ncnc2-c2ccc3c(c2)OCO3)sc2c1CCCCC2,35.0%*!
CCOc1ccc(N2CN=c3s/c(=C/c4cccs4)c(=O)n3C2)cc1,i
CC1OC(CC(=O)O)CC23OC12C(=O)c1c(O)cccc1C3=O (stereo not drawn),i
COc1ccc2nc(NC(=O)c3ccc(Cl)s3)sc2c1,i
CCC(Sc1nc(C)cc(C)n1)C(=O)Nc1cc(C)on1 (stereo not drawn),i
COc1ccc(NC(=O)CCS(=O)(=O)c2ccc(Br)s2)cc1Cl,i
COc1ccc(C2C(C#N)=C(N)Oc3cc(C)oc(=O)c32)cc1 (stereo not drawn),i
SMILES,ST2 IL33 inh
O=C1[C@@H]2[C@H](C(=O)N1c1ccc(Cl)cc1Cl)[C@H]1C=C[C@@H]2C12CC2,i
O=C1c2ccccc2C(=O)C1c1ccc(-c2ccccc2)cc1,i
Cc1ccc(C(O)=C2C(=O)C(=O)N(CCN3CCOCC3)C2c2ccco2)cc1 (stereo not drawn),i
COCc1nc(N(C)Cc2cc(-c3cccnc3)no2)c2cnn(C)c2n1,i
CCOc1ccc(-c2cn3ccsc3n2)cc1,i
CCC(C(=O)Nc1ccc(S(=O)(=O)N2CCOCC2)cc1)c1ccccc1 (stereo not drawn),i
O=C(NCc1ccc(F)cc1)c1cc(-c2ccc(Cl)cc2)on1,i
Cc1cc(C)nc(N=C(N)Nc2cccc(C(F)(F)F)c2)n1,i
CCOc1ccc(NC(=O)c2ccc(Cl)cc2)cc1,i
N#C/C(=C\c1ccccc1[N+](=O)[O-])c1nc(-c2ccc(Cl)c(Cl)c2)cs1,i
Cc1ccc(CNS(=O)(=O)c2cccc3cccnc23)cc1,i
Nc1cccc(C(=O)Nc2ccccc2Cl)c1,i
Cc1cc(C(=O)Nc2ccc(N3CCOCC3)cc2)ccc1[N+](=O)[O-],i
N#C/C(=C\Nc1ccc(S(N)(=O)=O)cc1)c1nc(-c2ccccc2)cs1,i
O=C(Nc1c(C(=O)Nc2cccc(F)c2)oc2ccccc12)c1ccc(F)cc1,i
Cc1ccc(O)c(CCc2ccc(O)c(S(=O)(=O)O)c2)n1,i
N#Cc1nc(COc2ccc(Br)cc2)oc1N1CCCC1,72.0%*
COCCNC(=O)C1c2cc(OC)c(OC)cc2C(=O)N(C)C1c1cccs1 (stereo not drawn),i
COc1ccccc1-c1nc2sc3c(c2c(=O)[nH]1)CCCC3,i
Oc1c(C=NCc2ccc(F)cc2)[nH]c2ccc(Br)c(Cl)c12,39.0%*
c1ccc(C2=NN3COc4ccccc4C3C2)cc1 (stereo not drawn),i
COCC1(C(=O)N(C)C(C)c2nccs2)CCC1 (stereo not drawn),i
CCOc1cccc2cc(C(N)=O)c(=Nc3ccc(Br)cc3)oc12,i
COc1ccc(-c2cc(C[C@H]3CNCC[C@H]3CC(=O)N3CCN(C(C)=O)CC3)no2)cc1,i
N#CCn1c2ccc(Br)cc2c2nc3ccccc3nc21,i
SMILES,ST2 IL33 inh
CN(C)S(=O)(=O)c1ccc(C(=O)N=c2sc3cc(Cl)ccc3n2C)cc1,i
O=c1cc(CN2CCCC(N3CCN(c4ccccc4F)CC3)C2)[nH]c(=O)[nH]1 (stereo not drawn),i
CCOc1cc(C2Nc3cc(C)c(C)cc3NC3=C2C(=O)CC(C)(C)C3)ccc1OC(=O)C1CC1 (stereo not drawn),i
COc1ccc(CN[C@H]2[C@H](O)[C@@H](N(C)CCN(C)C)[C@@H]3OC[C@H]2O3)cc1,i
Cn1c(=O)cc(SCC(=O)NC2CC2)c2ccc(Cl)cc21,i
Cc1ccn2c(Nc3ccccc3)c(-c3ccc(C)o3)nc2c1,i
O=C(Nc1ccccc1[N+](=O)[O-])C1=C(O)CCn2c1nc1ccccc12,34.0%*
Cc1ccc(-c2noc(CCC(=O)NC3CCCCC3)n2)cc1,i
O=C(O)CCCC(=O)N1N=C(c2ccc(Br)cc2)CC1c1ccc(Cl)cc1 (stereo not drawn),i
CNC(=O)c1ccc(CNc2ncnc3sc(C)c(C)c23)o1,i
O=C(c1ccc2c(c1)C1C=CCC1C(c1cccc([N+](=O)[O-])c1)N2)N1CCCCC1 (stereo not drawn),38.0%*
Cc1ccc(N=Cc2ccc(N(C)C)c([N+](=O)[O-])c2)cc1,i
Cc1ccc(C(=O)N[C@H]2CO[C@H]3[C@@H]2OC[C@@H]3n2nnnc2-c2ccc(N(C)C)cc2)cc1,i
COc1ccc2ccc(OCc3nc(C(=O)N4CCC(NC(C)=O)C4)co3)cc2c1 (stereo not drawn),i
Cc1ccccc1NCCNc1ccccc1C,34.0%*
COC(=O)[C@@H]1Cc2ncn(Cc3ccc(Cl)cc3)c2CN1C(=O)c1ccccc1OC,i
Cc1ccc2nc(-c3ccccn3)c(Nc3ccc4c(c3)OCCO4)n2c1,31.0%*
O=C1C=C(Nc2ccc(Cl)cc2)C(=O)N1c1ccccc1,i
Cc1ccnc(NC(c2cccnc2)c2ccc3cccnc3c2O)c1 (stereo not drawn),i
COc1cccc(NC(=O)c2cccc(C)c2)c1,i
O=C(Nc1ccc(F)cc1)c1c[nH]c(=O)n(-c2ccccc2)c1=O,i
Oc1oc(-c2ccc(Cl)cc2)nc1C=Nc1ccccn1,33.0%*
O=C(COc1ccccc1Cl)N1CCCC(Nc2ccc3c(c2)OCCO3)C1 (stereo not drawn),i
CCN(CCCNC(=O)c1cc2cc3ccc(Cl)cc3nc2o1)c1ccccc1,34.0%*!
CN1C(=O)c2ccccc2Sc2ccc(C(=O)NCCN3CCOCC3)cc21,i
Cc1cccn2c(=O)c3cc(C(=O)N4CCCCCC4)n(C)c3nc12,i
COCc1cc(C)nc(SCC(=O)c2ccc(C)cc2C)c1C#N,i
CCOC(=O)C(C)Sc1nc2c(c(=O)n1-c1ccc(F)cc1)SCC2 (stereo not drawn),i
Cc1cc(O)c(C=Nc2cccc(C(=O)O)c2)c(C)c1Cl,i
